Data published in PubChem BioAssay (NCATS).
Values joined by “and” are separate entries in the source; they are usually repeats but may differ in a detail not shown here. Identical values can stand only once. Inconclusive results are not listed. Active and inactive are the calls of the source. Unless noted, the call rests on the fitted dose curve; in most records, active means well fitted curve in the direction sought with a large enough effect; inconclusive means small, poorly fitted or top-dose-only effect, or another doubt; inactive means no such curve, though single readings can be large; an effect the other way counts as inactive or inconclusive.

Tests used:
[1] = Cell Viability - LYMP2-026 (AID 989); further: on the % scale 0 is the no-effect control and ±100 the full control effect; nearly all actives have a fitted effect of over 50% in size
In short: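 Human lymphoblastoid LYMP2-026 cells, 2500/well, exposed to compound 24 h at 37 C in complete medium. Viability as intracellular ATP by CellTiter-Glo luminescence; AC50 from Hill fits of qHTS concentration-response.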

[2] = Cell Viability - LYMP1-002 - Assay at 24 hr (AID 993); further: on the % scale 0 is the no-effect control and ±100 the full control effect
In short: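 Human lymphoblastoid LYMP1-002 cells (2500/well) treated 24 h at 37 °C; viability as intracellular ATP by CellTiter-Glo luminescence. Tetraoctylammonium bromide as positive control; AC50 from Hill-equation fits of qHTS concentration-response.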

[3] = Cell Viability - LYMP1-002 - Assay at 40 hr (AID 994);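 further: 0% = DMSO only and full inhibition = 92 µM tetraoctylammonium bromide; nearly all actives have a fitted effect of over 60% in size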
In short: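 LYMP1-002 human lymphoblastoid cells (2500/well, complete medium) were treated with compounds for 40 hr at 37 C. Intracellular ATP was measured by CellTiter-Glo luminescence, and AC50 values came from Hill-equation fits of concentration-response data; tetraoctylammonium bromide was the positive control.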

[4] = qHTS Assay for Lipid Storage Modulators (AID 1519; calls by dose curve; on activity change, negative = inhibition: on the % scale 0 is the no-effect control and ±100 the full control effect); details: Drosophila S3 cells, BODIPY lipid droplet/cell ratio, laser cytometry, cells loaded with oleic acid
In short: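 Cells seeded at 5,000 per well were treated with compounds over a concentration series and loaded with oleic acid (400 uM, as added). Lipid droplet fluorescence (488 nm excitation, 500-530 nm channel) was read by laser-scanning cytometry and normalized to 20 uM Triacsin C.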

[5] = qHTS Assay for Identification of Small Molecule Inducers of Hypoxia Response (AID 2120; active means well fitted curve in the direction sought with a large enough effect in the signal ratio, with a control signal flat, not every such curve was filed as active; the % refers to the signal ratio; further: 0% is about no effect)
In short: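 HRE-bla ME-180 cells in Opti-MEM with 0.5% dialyzed FBS, pre-plated 4-5 h, then compound titration for 17 h at 37 degrees Celsius. CCF4 loaded 2.5 h at room temperature; 460/530 nm ratio gave %Activity and AC50 for induction.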

[6] = target: DNA repair nuclease/redox regulator APEX1 (Homo sapiens) (UniProt P27695); assay: qHTS Validation Assay for Inhibitors of the Human Apurinic/apyrimidinic Endonuclease 1 (APE1) (AID 1705; further: potency means the concentration at half of the fitted maximal effect)
Sequence of DNA repair nuclease/redox regulator APEX1 (Homo sapiens) (P27695 whole entry, looked up): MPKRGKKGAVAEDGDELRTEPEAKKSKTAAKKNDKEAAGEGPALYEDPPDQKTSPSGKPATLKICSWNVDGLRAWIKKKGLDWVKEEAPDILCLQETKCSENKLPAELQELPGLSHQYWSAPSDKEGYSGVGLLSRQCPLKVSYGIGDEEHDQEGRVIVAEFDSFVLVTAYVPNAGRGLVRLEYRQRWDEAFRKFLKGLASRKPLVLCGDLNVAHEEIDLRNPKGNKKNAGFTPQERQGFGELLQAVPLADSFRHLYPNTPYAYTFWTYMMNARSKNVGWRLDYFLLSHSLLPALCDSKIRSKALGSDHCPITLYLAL
In short: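 Fluorogenic double-stranded THF abasic-site substrate (5'-TAMRA/3'-BHQ-2), 50 nM final. Enzyme preincubated with compound 15 min at room temperature, then substrate added. Kinetic fluorescence (ex 525/em 598 nm) read three times at 60 s intervals; activity taken as third-minus-first read difference.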

[7] = Counterscreen for APE1 Inhibitors: Fluorescent Dye Displacement Validation Assay (AID 1707);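 further: plate controls were ThO with dsDNA and no compound for no effect and ThO without dsDNA for full effect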
In short: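 ThO 250 nM + dsDNA 50 nM (THF abasic site, 5'-TAMRA), Tris-HCl pH7.5/50mM NaCl/2 mM MgCl2/0.01% Tween-20; compounds pin-transferred; ex 480/em 540 nm endpoint. Neutral = no compound; no-DNA ThO wells = negative control.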

[8] = target: Endonuclease 4 (Escherichia coli (strain K12)) (UniProt P0A6C1); assay: Counterscreen for APE1 Inhibitors: qHTS Validation Assay for Inhibitors of Endonuclease IV (AID 1708); further: on the % scale 0 is the no-effect control and ±100 the full control effect
In short: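 qHTS concentration-response format; LOPAC1280 tested under APE1-screen conditions. 2 nM enzyme, 15 min compound preincubation at RT, then 50 nM TAMRA/BHQ-2 abasic substrate; kinetic fluorescence read, three reads at 60 s intervals.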

[9] = qHTS for differential inhibitors of proliferation of Plasmodium falciparum line 7G8 (AID 1815);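 further: parasite growth measured after three days of incubation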; further: potency means the concentration at half of the fitted maximal effect;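 on activity change, negative = inhibition: plate controls were vehicle wells for no effect and reference inhibitor wells for full effect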
[10] = qHTS for differential inhibitors of proliferation of Plasmodium falciparum line GB4 (AID 1816); details: Potency: Plasmodium falciparum GB4 proliferation inhibition;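 further: parasite growth measured after 72 h incubation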; further: potency means the concentration at half of the fitted maximal effect;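 on activity change, negative = inhibition: 0% = vehicle DMSO and -100% = reference inhibitor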
[11] = qHTS for differential inhibitors of proliferation of Plasmodium falciparum line 3D7 (AID 1876); further: potency means the concentration at half of the fitted maximal effect
[12] = qHTS for differential inhibitors of proliferation of Plasmodium falciparum line D10 (AID 1877);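 further: parasites grown with compound for 72 h before DNA staining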; further: potency means the concentration at half of the fitted maximal effect;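 on activity change, negative = inhibition: plate controls were vehicle wells for no effect and reference inhibitor wells for full effect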
[13] = qHTS for differential inhibitors of proliferation of Plasmodium falciparum line Dd2 (AID 1882); details: Potency: Plasmodium falciparum Dd2 proliferation inhibition; further: nearly all actives have a fitted effect of over 65% in size; further: potency means the concentration at half of the fitted maximal effect;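 on activity change, negative = inhibition: plate controls were DMSO vehicle for no effect and 0.29 µM artemisinin for full effect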
In short: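 Dd2-infected erythrocytes (0.3% parasitemia, 2.5% hematocrit final) incubated with compound 72 h at 37 C, 5% CO2; lysed with saponin/Triton buffer containing SYBR Green I, incubated overnight in the dark, then read by fluorescence (485/535 nm). Normalized to 0.29 uM artemisinin and DMSO.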

[14] = qHTS for differential inhibitors of proliferation of Plasmodium falciparum line W2 (AID 1883); details: Potency: Plasmodium falciparum W2 proliferation inhibition;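 further: parasites grown with compound for 72 h before lysis and staining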; further: potency means the concentration at half of the fitted maximal effect;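 on activity change, negative = inhibition: 0% = vehicle wells and -100% = control inhibitor wells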
[15] = qHTS for differential inhibitors of proliferation of Plasmodium falciparum line HB3 (AID 1886); details: Potency: Plasmodium falciparum HB3 proliferation inhibition;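 further: parasites grown with compound for 72 h before SYBR Green readout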; further: potency means the concentration at half of the fitted maximal effect;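 on activity change, negative = inhibition: plate controls were vehicle for no effect and reference inhibitor for full effect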
[16] = target: Ferritin light chain (Equus caballus) (UniProt P02791); assay: qHTS Validation Assay for Identification of Novel General Anesthetics (AID 2323); further: on the % scale 0 is the no-effect control and ±100 the full control effect
Sequence of Ferritin light chain (Equus caballus) (P02791 2-175 limits assumed): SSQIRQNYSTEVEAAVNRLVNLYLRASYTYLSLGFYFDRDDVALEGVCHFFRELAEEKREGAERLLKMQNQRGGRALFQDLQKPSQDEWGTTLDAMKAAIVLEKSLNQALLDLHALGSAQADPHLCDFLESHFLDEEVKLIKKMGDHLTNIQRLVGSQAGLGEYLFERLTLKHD
In short: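 Horse-spleen apoferritin (10 uM) in PBS with 50% saturated 1-aminoanthracene; compounds pin-transferred, 10 min at room temperature. Fluorescence read at 380/535 nm, normalized to free 1-AMA and 1-AMA/apoferritin values; four-parameter Hill fit.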

[17] = target: Alpha-galactosidase A (Homo sapiens) (UniProt P06280); assay: Counterscreen for Glucocerebrosidase Inhibitors: qHTS Assay for Human alpha-Galactosidase at pH 4.5 (AID 992); further: 0% is about no effect
Sequence of Alpha-galactosidase A (Homo sapiens) (P06280 whole entry, looked up): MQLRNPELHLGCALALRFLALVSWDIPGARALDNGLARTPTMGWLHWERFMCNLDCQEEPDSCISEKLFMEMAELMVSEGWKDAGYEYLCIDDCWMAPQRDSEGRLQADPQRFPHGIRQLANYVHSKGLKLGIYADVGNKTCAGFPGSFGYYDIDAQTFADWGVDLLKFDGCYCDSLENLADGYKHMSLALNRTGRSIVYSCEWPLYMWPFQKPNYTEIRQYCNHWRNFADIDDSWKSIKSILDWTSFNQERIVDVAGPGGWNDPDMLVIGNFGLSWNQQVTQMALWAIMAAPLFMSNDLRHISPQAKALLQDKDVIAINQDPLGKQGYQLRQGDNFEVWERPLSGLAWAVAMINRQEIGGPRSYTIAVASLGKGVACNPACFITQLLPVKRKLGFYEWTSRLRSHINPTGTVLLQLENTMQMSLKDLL
In short: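 Read-out is 4-methylumbelliferone fluorescence (365 nm excitation, 440 nm emission) after a pH 10 NaOH/glycine stop. Reactions held 2 nM enzyme and 80 uM substrate at pH 4.5 for 20 min at room temperature.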

[18] = target: alpha-glucosidase (Oryza sativa, rice) (UniProt Q653V4); assay: Counterscreen for Glucocerebrosidase Inhibitors: qHTS Assay for Rice alpha-Glucosidase at pH 5.0 (AID 997);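 further: 0% = full activity with enzyme and -100% = basal without enzyme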
In short: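 Rice alpha-glucosidase (4 nM final) with 400 uM 4-methylumbelliferyl-alpha-D-glucopyranoside in citrate buffer pH 5.0, 20 min at room temperature, stopped at pH 10; fluorescence 365/440 nm, compounds 0.7 nM–77 uM, AC50 from Hill fits.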

[19] = measured here: cell count channel max response
[20] = measured here: lipid channel max response

Cc1ccc(C)c(OCCCC(C)(C)C(=O)O)c1
8.2%: max response [4, 20]
inactive: Potency [1] | Potency [2] | Potency [3] | activity change, negative = inhibition ([4]; at 25.7 µM (top of the series)) 0.467%
10.3%: max response [4, 19]

c1ccc2[nH]c(-c3cscn3)nc2c1
inactive: Potency [1] | Potency [2] | Potency [3] | activity change, negative = inhibition ([4]; at 25.7 µM (top of the series)) 0.183% | outcome [5]
-10.4%: max response [4, 20]
-11.6%: max response [4, 19]

O=C(c1ccccc1)c1ccc2n1CCC2C(=O)O (centres undefined)
4.19%: max response [4, 19]
13.3%: max response [4, 20]
inactive: activity change, negative = inhibition ([4]; at 57.5 µM (top of the series)) 6.17% | Potency [6] | Potency [7] | outcome [8] | Potency [9] | Potency [10] | Potency [11] | Potency [12] | Potency [13] | Potency [14] | Potency [15] | Potency [16]

NC(=NCc1ccccc1)NC(=O)c1nc(Cl)c(N)nc1N
-4.9% and 26.9%: max response [4, 20]
active: Potency [9] 2 µM | Potency [10] 3.16 µM | Potency [11] 0.562 µM | Potency [12] 0.891 µM | Potency [14] 5.01 µM | Potency [15] 1 µM
inactive: outcome [17] | outcome [18] | activity change, negative = inhibition ([4]; at 25.7 µM (top of the series)) 0.817% | activity change, negative = inhibition ([4]; at 57.5 µM (top of the series)) 2.33% | Potency [6] | Potency [7] | outcome [8] | Potency [16]
-4.7% and 21.8%: max response [4, 19]

Oc1ccc(-c2nc(-c3ccc(F)cc3)c(-c3ccncc3)[nH]2)cc1
active: Potency [10] 12.6 µM | Potency [11] 11.2 µM | Potency [13] 11.2 µM | Potency [14] 6.31 µM
inactive: outcome [17] | outcome [18] | Potency [6] | Potency [7] | Potency [16]

O=c1cc(N2CCOCC2)oc2c(-c3ccccc3)cccc12
inactive: outcome [17] | outcome [18] | Potency [6] | Potency [7] | outcome [8] | Potency [11] | Potency [12] | Potency [13] | Potency [15] | Potency [16]

Cc1cc(=O)oc2cc(O)ccc12
-7.84%: max response [4, 19]
-11.2%: max response [4, 20]
inactive: activity change, negative = inhibition ([4]; at 25.7 µM (top of the series)) 0.949%

CCN(CCO)CCCC(C)Nc1ccnc2cc(Cl)ccc12 (centres undefined)
23.6%: max response [4, 20]
13.5%: max response [4, 19]
inactive: activity change, negative = inhibition ([4]; at 57.5 µM (top of the series)) 5.88%

O=C(O)c1cc(=O)c2c(OCC(O)COc3cccc4oc(C(=O)O)cc(=O)c34)cccc2o1
8.64% and 34.9%: max response [4, 20]
inactive: activity change, negative = inhibition ([4]; at 25.7 µM (top of the series)) -2.11% | activity change, negative = inhibition ([4]; at 57.5 µM (top of the series)) 11.5%
9.46% and 18.8%: max response [4, 19]

CC(C)c1ccc2c(c1)c(SC(C)(C)C)c(CC(C)(C)C(=O)O)n2Cc1ccc(Cl)cc1
active: Potency [6] 39.8 µM | Potency [9] 5.01 µM | Potency [10] 5.01 µM | Potency [11] 6.31 µM | Potency [12] 12.6 µM | Potency [13] 12.6 µM | Potency [14] 3.16 µM | Potency [15] 11.2 µM
inactive: outcome [17] | outcome [18]

NNc1nncc2ccccc12
inactive: outcome [17] | outcome [18] | Potency [6] | Potency [7] | outcome [8] | Potency [10] | Potency [11] | Potency [13] | Potency [15] | Potency [16]

NS(=O)(=O)c1cc(C(=O)O)c(NCc2ccco2)cc1Cl
-4.2%: max response [4, 20]
-6.97%: max response [4, 19]
inactive: Potency [1] | Potency [2] | Potency [3] | activity change, negative = inhibition ([4]; at 25.7 µM (top of the series)) 1.95% | outcome [5]

CS(=O)(=O)OCCCCOS(C)(=O)=O
inactive: Potency [1] | Potency [2] | Potency [3] | activity change, negative = inhibition ([4]; at 57.5 µM (top of the series)) 1.02% | outcome [5]
11.4%: max response [4, 20]
2.98%: max response [4, 19]

COc1ccccc1N1CCN(CCN(C(=O)C2CCCCC2)c2ccccn2)CC1
inactive: outcome [17] | outcome [18] | Potency [6] | Potency [7] | Potency [16]
active: Potency [9] 2.24 µM | Potency [14] 7.94 µM | Potency [15] 11.2 µM
